According to the supplement of paper PMC11732987, “Enantioselective OTUD7B fragment discovery through chemoproteomics screening and high-throughput optimisation” (Communications Chemistry, 2025):

Tests used:
Test in all cases: log2 ratio of Biotin-Ahx-Ub-VS probe labelling (fragment/DMSO); higher = less target engagement (more negative = stronger competition), active = hit call of the paper (q ≤ 0.05, log2 ratio ≤ -1)
Conditions in all cases: compound concentration: 200 uM; treatment time: 3 h
[1] = biological target: T1, ALG13 (UniProt Q9NP73)
T1 sequence (whole entry): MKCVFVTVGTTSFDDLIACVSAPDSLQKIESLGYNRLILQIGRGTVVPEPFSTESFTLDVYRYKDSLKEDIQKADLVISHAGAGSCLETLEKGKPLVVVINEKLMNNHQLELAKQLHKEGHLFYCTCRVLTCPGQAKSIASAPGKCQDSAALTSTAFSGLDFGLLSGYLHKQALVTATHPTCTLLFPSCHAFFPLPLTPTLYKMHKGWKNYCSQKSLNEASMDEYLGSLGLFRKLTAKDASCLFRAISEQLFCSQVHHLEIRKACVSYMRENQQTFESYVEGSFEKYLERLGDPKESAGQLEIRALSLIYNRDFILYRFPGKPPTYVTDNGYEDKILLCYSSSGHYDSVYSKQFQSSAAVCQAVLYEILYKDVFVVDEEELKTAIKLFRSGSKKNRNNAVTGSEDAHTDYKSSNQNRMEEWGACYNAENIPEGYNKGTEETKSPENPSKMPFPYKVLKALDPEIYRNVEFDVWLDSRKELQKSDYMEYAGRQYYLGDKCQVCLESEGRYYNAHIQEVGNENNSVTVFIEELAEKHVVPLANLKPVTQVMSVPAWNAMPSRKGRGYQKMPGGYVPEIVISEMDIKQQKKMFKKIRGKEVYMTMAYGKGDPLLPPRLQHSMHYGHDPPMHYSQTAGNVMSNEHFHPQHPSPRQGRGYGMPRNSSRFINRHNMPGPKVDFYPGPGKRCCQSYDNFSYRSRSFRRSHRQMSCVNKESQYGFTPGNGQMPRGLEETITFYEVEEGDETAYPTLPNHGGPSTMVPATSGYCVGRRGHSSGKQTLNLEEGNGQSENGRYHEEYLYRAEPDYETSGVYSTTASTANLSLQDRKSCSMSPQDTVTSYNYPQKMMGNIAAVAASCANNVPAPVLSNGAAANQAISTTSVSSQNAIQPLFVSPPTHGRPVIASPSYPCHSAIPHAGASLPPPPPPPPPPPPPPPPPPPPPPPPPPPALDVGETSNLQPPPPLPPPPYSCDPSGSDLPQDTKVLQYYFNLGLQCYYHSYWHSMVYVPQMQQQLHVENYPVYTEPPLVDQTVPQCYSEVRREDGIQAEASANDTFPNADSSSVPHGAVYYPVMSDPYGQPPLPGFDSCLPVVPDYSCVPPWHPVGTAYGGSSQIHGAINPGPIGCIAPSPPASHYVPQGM
Outline: (§1)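 The table lists average log2 ratios of fragment over vehicle, from an unpaired t-test on global-median-normalised Spectronaut label-free quantities. Proteins with ≥2 unique peptides were used. Samples were HEK293T lysate (495 µg) treated in triplicate with fragment at 200 µM or vehicle for 3 h, then with Biotin-Ahx-Ub-VS (0.5 µM final) for 1 h, with labelled DUBs NeutrAvidin-enriched and run by diaPASEF LC-MS/MS.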

[2] = biological target: ATXN3 (UniProt P54252)
Outline: as §1

[3] = biological target: T2, BAP1 (UniProt Q92560)
T2 sequence (whole entry): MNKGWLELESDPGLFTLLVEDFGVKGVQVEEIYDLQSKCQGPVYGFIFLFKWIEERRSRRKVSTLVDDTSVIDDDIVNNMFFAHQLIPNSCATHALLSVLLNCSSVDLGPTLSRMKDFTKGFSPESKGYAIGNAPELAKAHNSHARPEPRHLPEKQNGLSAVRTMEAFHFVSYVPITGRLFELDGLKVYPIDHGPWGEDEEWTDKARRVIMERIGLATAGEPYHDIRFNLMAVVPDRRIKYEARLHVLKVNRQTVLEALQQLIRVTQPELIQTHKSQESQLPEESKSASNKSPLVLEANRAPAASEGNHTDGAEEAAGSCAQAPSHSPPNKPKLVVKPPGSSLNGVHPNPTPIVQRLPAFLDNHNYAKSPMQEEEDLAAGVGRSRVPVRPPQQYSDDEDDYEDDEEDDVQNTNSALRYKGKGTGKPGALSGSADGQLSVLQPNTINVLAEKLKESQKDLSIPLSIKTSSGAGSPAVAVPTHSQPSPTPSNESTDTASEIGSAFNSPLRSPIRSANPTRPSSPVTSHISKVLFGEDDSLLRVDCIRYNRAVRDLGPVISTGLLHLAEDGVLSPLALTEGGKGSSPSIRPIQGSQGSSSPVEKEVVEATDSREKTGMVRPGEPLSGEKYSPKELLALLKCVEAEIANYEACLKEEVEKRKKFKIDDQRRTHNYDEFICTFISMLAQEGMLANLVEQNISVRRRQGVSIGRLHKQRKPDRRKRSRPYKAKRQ
Outline: as §1

[4] = biological target: EIF3F (UniProt O00303)
Outline: as §1

[5] = biological target: EIF3H (UniProt O15372)
Outline: as §1

[6] = biological target: T3, FAM105A (UniProt Q9NUU6)
T3 sequence (whole entry): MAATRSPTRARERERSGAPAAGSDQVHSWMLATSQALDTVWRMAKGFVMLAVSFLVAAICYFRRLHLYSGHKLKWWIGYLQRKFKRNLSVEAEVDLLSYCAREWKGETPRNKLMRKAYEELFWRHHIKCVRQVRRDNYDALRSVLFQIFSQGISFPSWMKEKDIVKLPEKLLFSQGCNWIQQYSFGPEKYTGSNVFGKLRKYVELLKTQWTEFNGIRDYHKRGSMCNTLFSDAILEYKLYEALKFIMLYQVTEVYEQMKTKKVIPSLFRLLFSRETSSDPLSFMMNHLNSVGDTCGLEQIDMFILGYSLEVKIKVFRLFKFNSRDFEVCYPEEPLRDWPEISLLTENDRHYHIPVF
Outline: as §1

[7] = biological target: OTUB1 (UniProt Q96FW1)
Outline: as §1

[8] = biological target: T4, OTUD4 (UniProt Q01804)
T4 sequence (whole entry): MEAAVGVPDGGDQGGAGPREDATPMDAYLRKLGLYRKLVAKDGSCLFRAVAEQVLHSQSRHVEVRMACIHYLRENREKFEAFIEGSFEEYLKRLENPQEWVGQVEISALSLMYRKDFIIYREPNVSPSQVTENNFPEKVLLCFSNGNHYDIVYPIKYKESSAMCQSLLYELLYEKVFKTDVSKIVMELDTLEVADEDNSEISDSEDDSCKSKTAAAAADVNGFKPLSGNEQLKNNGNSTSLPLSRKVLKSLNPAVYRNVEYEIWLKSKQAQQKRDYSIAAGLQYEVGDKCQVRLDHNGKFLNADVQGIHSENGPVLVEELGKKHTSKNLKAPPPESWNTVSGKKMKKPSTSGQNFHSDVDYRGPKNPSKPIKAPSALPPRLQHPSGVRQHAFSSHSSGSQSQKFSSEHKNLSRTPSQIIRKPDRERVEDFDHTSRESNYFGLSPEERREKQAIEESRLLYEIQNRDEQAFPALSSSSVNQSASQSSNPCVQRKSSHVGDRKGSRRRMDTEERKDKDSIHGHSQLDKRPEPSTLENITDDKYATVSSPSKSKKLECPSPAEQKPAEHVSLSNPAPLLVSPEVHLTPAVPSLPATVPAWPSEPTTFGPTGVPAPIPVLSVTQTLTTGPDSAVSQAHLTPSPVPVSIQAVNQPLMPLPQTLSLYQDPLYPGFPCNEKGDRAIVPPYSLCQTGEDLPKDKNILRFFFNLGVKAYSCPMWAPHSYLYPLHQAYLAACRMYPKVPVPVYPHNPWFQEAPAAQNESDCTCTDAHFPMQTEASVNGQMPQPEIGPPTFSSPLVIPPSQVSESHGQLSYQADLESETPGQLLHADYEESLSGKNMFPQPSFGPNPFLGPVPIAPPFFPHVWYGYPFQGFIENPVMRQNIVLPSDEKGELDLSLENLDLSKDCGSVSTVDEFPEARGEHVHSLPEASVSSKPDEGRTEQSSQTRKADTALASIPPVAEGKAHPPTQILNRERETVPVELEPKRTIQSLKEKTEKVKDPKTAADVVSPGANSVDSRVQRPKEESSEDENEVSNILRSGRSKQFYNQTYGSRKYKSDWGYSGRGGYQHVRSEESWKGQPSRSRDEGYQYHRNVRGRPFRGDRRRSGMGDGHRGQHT
Outline: as §1

[9] = biological target: T5, OTUD5 (UniProt Q96G74)
T5 sequence (whole entry): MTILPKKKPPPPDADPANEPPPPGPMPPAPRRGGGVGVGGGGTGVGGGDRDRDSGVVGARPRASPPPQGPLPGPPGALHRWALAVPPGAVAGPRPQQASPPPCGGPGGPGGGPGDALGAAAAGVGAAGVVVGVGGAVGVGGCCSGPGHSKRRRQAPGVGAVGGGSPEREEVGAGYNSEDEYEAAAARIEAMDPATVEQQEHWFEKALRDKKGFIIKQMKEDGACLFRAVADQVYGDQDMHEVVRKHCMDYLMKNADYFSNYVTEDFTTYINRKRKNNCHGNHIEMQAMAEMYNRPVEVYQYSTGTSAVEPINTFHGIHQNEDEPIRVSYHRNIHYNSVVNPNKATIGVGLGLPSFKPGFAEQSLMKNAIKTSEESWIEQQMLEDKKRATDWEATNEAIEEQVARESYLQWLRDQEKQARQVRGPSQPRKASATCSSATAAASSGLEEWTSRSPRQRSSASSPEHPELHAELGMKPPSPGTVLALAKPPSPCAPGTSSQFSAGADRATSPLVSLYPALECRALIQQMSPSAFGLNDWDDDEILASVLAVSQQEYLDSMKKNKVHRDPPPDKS
Outline: as §1

Measured: log2 ratio of Biotin-Ahx-Ub-VS probe labelling

EIF3H, sequence (O15372 whole entry): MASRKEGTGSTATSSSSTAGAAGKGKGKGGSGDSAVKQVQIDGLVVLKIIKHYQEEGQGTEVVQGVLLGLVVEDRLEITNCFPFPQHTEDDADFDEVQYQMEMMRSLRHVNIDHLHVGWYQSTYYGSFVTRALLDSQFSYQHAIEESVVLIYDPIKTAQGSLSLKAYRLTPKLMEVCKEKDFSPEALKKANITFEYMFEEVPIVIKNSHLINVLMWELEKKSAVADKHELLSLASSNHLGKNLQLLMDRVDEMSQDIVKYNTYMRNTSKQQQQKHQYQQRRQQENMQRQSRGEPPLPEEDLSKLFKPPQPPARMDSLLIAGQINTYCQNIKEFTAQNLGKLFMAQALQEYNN
OTUB1, sequence (Q96FW1 whole entry): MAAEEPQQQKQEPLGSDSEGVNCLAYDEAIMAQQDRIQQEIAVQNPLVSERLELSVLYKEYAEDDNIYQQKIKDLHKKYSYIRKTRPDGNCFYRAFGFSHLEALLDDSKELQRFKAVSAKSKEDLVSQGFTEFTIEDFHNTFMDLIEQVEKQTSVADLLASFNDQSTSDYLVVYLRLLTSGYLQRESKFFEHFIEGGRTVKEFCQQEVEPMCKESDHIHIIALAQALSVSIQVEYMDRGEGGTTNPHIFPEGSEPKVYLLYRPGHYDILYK
ATXN3, sequence (P54252 whole entry): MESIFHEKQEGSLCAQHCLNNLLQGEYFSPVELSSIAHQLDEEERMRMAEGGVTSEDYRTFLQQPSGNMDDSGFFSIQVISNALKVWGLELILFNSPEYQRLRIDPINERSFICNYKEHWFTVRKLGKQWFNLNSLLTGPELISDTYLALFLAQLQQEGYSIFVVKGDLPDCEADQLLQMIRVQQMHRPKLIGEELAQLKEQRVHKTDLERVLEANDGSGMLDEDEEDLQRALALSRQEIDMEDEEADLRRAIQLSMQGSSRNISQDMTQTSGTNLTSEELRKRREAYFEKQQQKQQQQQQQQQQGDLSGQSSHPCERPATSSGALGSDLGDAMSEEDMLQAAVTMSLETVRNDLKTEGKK
EIF3F, sequence (O00303 whole entry): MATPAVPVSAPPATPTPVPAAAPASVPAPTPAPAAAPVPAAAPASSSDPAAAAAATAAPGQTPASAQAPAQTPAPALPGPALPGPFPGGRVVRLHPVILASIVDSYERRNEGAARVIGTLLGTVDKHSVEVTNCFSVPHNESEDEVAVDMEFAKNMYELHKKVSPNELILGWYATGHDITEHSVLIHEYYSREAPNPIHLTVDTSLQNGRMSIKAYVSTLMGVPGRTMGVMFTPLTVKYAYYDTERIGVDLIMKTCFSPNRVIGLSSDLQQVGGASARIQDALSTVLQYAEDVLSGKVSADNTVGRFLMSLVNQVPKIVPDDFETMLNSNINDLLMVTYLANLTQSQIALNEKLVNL

CC(NC(=O)CCl)c1cccc2ccccc12 (centres undefined)
active: [3] -4.13 | [8] -1.01
inactive: [1] 0.0911 | [2] -0.129 | [4] -0.0141 | [5] -0.0531 | [6] -0.022 | [7] -0.352 | [9] -0.234
